Measured values taken from the supplement of paper PMC10849652.
Targets with a hit are over-represented here; the source holds about 8,800 in all. About 0.5% of all pairs of compound and target were hits.

Legend:
Assay in all cases: log2 fold change, soluble protein after heating vs DMSO (PISA); higher = thermal stabilisation; K562 lysate, 10 uM; active = over 0.2 and 3.5 SD of the protein, either way, in both replicates (recomputed)
ibrutinib = compound: C=CC(=O)N1CCC[C@@H](n2nc(-c3ccc(Oc4ccccc4)cc3)c3c(N)ncnc32)C1 [ibrutinib]
Method in brief: (§1)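 Quantification was by TMTpro 16plex LC-MS/MS with equalised channel sums, applied to the supernatant after 21,000xg for 90 min. Samples were crude K562 extract at 1 mg/mL protein in PBS pH 7.4 with 1 mM MgCl2, treated with 10 μM compound for 30 min, heated for 3 min across 48°C-58°C, pooled and brought to 0.5% NP-40 at 4°C. Values are log-two fold changes in thermal stability relative to solvent controls, from duplicates.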

ralimetinib = compound: CC(C)(C)Cn1c(N)nc2ccc(-c3[nH]c(C(C)(C)C)nc3-c3ccc(F)cc3)nc21 [ralimetinib]
Method in brief: as §1

[1] = compound: CC(C)(O)CC(=O)NCCn1ccc2ncnc(Nc3ccc(Oc4cccc(C(F)(F)F)c4)c(Cl)c3)c21
Method in brief: as §1

[2] = compound: CC(C)C1=C2N=C(C=C(N2N=C1)NCC3=CC=CC=C3)NCCCCCCN
Method in brief: as §1

[3] = compound: CC1=C(C=C(C=C1)NC(=O)C2=CC(=CC=C2)C(C)(C)C#N)NC3=CC4=C(C=C3)N=CN(C4=O)C
Method in brief: as §1

[4] = compound: CC1=C(C=C(C=C1)NC(=O)C2=CC(=CC=C2)N(C)C)NC(=O)C3=CC=C(C=C3)O
Method in brief: as §1

barasertib = compound: CCN(CCCOc1ccc2c(Nc3cc(CC(=O)Nc4cccc(F)c4)[nH]n3)ncnc2c1)CCOP(=O)(O)O [barasertib]
Method in brief: as §1

[5] = compound: CCn1c(C(=O)N(C2CC2)C2CC2)cc2c3c(ncn3C)c(Nc3cc(C)n(C)n3)nc21
Method in brief: as §1

[6] = compound: CCn1cc(-c2ccnc3[nH]c(-c4cccc(CN(C)C)c4)cc23)c(-c2ccc(NC(=O)N(C)C)cc2)n1
Method in brief: as §1

[7] = compound: CN1CCC(CNc2ccc3ncc(-c4cccc(OC(F)(F)F)c4)n3n2)CC1
Method in brief: as §1

sotrastaurin = compound: CN1CCN(c2nc(C3=C(c4c[nH]c5ccccc45)C(=O)NC3=O)c3ccccc3n2)CC1 [sotrastaurin]
Method in brief: as §1

[8] = compound: CC(=O)c1cnc2ccc(-c3cc(Cl)c(O)c(Cl)c3)nc2c1N[C@H]1CC[C@H](CN(C)C)CC1
Method in brief: as §1

[9] = compound: CC1=CC=C(C=C1)SC2=C3C=C(SC3=CN=C2)C(=O)N
Method in brief: as §1

[10] = compound: CCCS(=O)(=O)Nc1ccc(F)c(C(=O)c2c[nH]c3ncc(Cl)cc23)c1F
Method in brief: as §1

volasertib = compound: CC[C@@H]1C(=O)N(C)c2cnc(Nc3ccc(C(=O)N[C@H]4CC[C@H](N5CCN(CC6CC6)CC5)CC4)cc3OC)nc2N1C(C)C [volasertib]
Method in brief: as §1

[11] = compound: CC1=C(C2=C(C=C1)C(=O)C3=CC=CC=C3N2CCCN)C
Method in brief: as §1

vemurafenib = compound: CCCS(=O)(=O)Nc1ccc(F)c(C(=O)c2c[nH]c3ncc(-c4ccc(Cl)cc4)cc23)c1F [vemurafenib]
Method in brief: as §1

[12] = compound: CC[C@@H]1C(=O)N(C)c2cnc(Nc3ccc(C(=O)NC4CCN(C)CC4)cc3OC)nc2N1C1CCCC1
Method in brief: as §1

saracatinib = compound: CN1CCN(CCOc2cc(OC3CCOCC3)c3c(Nc4c(Cl)ccc5c4OCO5)ncnc3c2)CC1 [saracatinib]
Method in brief: as §1

[13] = compound: CC1=C(C(CC(=O)N1)C2=CC=C(C=C2)C(F)(F)F)C(=O)NC3=C(C=C4C(=C3)C=NN4)F
Method in brief: as §1

Measured: log2 fold change

DYRK1A isoform 2 (UniProt Q13627)
inactive: ibrutinib -0.063 | ralimetinib 0.085 | [1] -0.241 | [2] 0.005 | [3] 0.004 | [4] -0.081 | barasertib 0.006 | [5] 0.308 | [6] 0.085 | [7] 0.221 | sotrastaurin 0.033

GAPVD1 (UniProt Q14C86)
Chain of UniProt Q14C86 (Q14C86 whole entry, looked up): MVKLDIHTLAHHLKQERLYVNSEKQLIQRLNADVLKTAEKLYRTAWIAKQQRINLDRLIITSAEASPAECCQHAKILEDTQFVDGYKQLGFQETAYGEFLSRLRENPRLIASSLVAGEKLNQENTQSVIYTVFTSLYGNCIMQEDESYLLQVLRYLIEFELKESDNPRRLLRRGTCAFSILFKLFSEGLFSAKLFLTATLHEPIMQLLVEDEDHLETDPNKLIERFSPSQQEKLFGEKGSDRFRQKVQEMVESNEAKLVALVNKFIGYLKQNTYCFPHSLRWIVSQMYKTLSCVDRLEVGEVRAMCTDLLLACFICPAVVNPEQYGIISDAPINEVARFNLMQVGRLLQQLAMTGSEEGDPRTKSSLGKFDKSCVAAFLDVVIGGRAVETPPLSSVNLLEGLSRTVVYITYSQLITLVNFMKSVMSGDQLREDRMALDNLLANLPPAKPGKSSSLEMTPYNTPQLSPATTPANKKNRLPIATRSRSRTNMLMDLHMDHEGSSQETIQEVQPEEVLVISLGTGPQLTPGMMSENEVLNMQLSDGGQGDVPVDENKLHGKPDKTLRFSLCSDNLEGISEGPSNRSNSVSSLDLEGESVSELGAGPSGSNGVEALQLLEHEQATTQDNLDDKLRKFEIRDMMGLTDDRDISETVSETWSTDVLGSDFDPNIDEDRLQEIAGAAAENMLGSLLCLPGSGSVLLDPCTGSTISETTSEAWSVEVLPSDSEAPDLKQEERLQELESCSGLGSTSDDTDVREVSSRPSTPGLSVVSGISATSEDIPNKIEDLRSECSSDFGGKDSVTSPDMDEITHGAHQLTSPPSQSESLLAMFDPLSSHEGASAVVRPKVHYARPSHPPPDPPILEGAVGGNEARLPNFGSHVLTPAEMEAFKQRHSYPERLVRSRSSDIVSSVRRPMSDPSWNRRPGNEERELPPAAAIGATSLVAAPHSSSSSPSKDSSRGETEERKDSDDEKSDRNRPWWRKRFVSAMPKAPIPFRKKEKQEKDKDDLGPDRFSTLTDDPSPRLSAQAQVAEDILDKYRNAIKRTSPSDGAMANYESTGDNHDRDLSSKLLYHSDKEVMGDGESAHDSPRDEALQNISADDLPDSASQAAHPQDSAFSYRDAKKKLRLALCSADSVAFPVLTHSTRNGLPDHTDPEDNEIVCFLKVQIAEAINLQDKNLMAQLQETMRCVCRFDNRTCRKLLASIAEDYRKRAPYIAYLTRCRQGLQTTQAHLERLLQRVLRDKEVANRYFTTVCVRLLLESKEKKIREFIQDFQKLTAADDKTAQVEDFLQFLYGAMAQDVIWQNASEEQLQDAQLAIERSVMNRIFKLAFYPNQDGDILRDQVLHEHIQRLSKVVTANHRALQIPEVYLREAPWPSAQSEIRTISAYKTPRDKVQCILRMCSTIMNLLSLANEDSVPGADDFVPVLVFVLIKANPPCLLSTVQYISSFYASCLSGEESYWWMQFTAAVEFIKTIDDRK
inactive: ibrutinib 0.086 | [8] 0.317 | [9] -0.666 | [10] 0.116 | barasertib 0.078 | volasertib -0.305

FAM111A (UniProt Q96PZ2)
inactive: [8] 0.171 | ralimetinib 0.116 | [1] 0.083 | [2] 0.125 | [11] -0.106 | [3] -0.093 | [4] 0.022 | [9] -0.244 | vemurafenib -0.02 | [12] -0.34 | volasertib -0.045 | [5] 0.112 | saracatinib 0.055 | sotrastaurin -0.016
active: [10] 0.432

DYNC1I2 isoform 2 (UniProt Q13409)
Chain of UniProt Q13409 (Q13409 whole entry, looked up): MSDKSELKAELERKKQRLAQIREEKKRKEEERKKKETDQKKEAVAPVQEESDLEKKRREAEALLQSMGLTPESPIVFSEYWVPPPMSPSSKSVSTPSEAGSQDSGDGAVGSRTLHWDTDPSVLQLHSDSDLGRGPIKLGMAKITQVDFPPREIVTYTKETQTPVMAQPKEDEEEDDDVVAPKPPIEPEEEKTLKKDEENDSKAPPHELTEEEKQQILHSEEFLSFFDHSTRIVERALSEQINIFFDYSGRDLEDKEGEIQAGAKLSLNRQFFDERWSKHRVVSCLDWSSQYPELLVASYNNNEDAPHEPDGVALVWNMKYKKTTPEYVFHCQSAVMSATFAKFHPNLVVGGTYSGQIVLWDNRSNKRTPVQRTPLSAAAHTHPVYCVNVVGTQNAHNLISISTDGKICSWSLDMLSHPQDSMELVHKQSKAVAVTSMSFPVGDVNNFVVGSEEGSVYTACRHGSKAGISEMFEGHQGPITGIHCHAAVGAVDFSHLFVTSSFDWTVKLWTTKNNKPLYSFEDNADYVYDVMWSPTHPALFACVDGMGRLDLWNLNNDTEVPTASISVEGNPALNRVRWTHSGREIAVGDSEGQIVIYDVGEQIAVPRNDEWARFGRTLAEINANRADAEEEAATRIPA
inactive: ibrutinib -0.101 | [8] -0.032 | ralimetinib -0.04 | [1] -0.032 | [2] -0.017 | [11] 0.083 | [3] -0.019 | [4] -0.047 | [9] 0.012 | vemurafenib -0.073 | [10] 0.042 | barasertib -0.123 | [12] 0.132 | volasertib -0.039 | [5] 0.035 | [6] -0.022 | [7] 0.082 | saracatinib -0.077 | sotrastaurin 0.006

EPB41 isoform 4 (UniProt P11171)
inactive: [8] 0.048 | ralimetinib -0.056 | [1] -0.018 | [2] 0.148 | [13] -0.012 | [3] 0.042 | [4] -0.001 | [9] -0.004 | [10] 0.014 | volasertib 0.134 | [5] -0.079 | [6] -0.073 | [7] -0.065 | sotrastaurin -0.02

FTSJ1 isoform 2 (UniProt Q9UET6)
inactive: [8] 0.026 | [9] 0.001 | vemurafenib -0.164 | [10] 0.021 | [12] -0.024 | volasertib 0.013 | [6] -0.019 | [7] 0.047

EPB41, A0A2R8Y783
inactive: ibrutinib 0.196 | [8] 0.093 | [11] 0.057 | [9] 0.034 | vemurafenib 0.129 | [10] 0.063 | barasertib 0.112 | [12] -0.141 | volasertib 0.057 | [6] -0.136 | [7] -0.048 | saracatinib 0.075

GC isoform 3 (UniProt P02774)
inactive: ralimetinib 0.051 | [11] -0.148 | [3] -0.087 | [4] -0.101 | vemurafenib -0.008 | [12] 0.022 | [5] -0.27 | [6] 0.146 | [7] -0.12 | saracatinib -0.02 | sotrastaurin 0.043
active: [1] -0.559

DTL (UniProt Q9NZJ0)
inactive: ibrutinib 0.012 | ralimetinib 0.037 | [1] -0.024 | [2] -0.05 | [13] 0.041 | [11] -0.104 | [3] 0.071 | [4] -0.037 | vemurafenib -0.007 | barasertib 0.044 | [5] 0.02 | [6] 0.065 | [7] -0.034 | saracatinib -0.1 | sotrastaurin -0.03

EWSR1 (UniProt H7BY36)
inactive: ibrutinib -0.288 | ralimetinib -0.073 | [1] -0.052 | [11] -0.126 | [3] 0.071 | [4] 0.39 | vemurafenib -0.035 | barasertib -0.055 | [12] 0.095 | [5] -0.046 | [6] -0.056 | [7] -0.043 | saracatinib 0.024 | sotrastaurin -0.02

GABPB1 isoform 3 (UniProt Q06547)
inactive: ibrutinib 0.085 | [8] -0.027 | ralimetinib 0.043 | [1] -0.068 | [2] 0.121 | [11] 0.099 | [3] -0.051 | [4] -0.042 | [9] 0.03 | vemurafenib 0.057 | [10] 0.074 | barasertib 0.141 | [12] -0.048 | volasertib -0.11 | [5] -0.016 | [6] -0.042 | [7] -0.028 | saracatinib -0.006 | sotrastaurin -0.022

ESRRB isoform 1 (UniProt O95718)
inactive: ibrutinib -0.047 | ralimetinib 0.035 | [1] -0.087 | [2] -0.187 | [4] 0.053 | barasertib -0.004 | [5] -0.118 | [6] 0.242 | [7] -0.127

FBRSL1, A0A3B3IRR3
active: [3] -0.381
inactive: ibrutinib 0.072 | ralimetinib 0.027 | [1] 0.008 | [2] -0.075 | [13] -0.01 | [11] 0.183 | [4] 0.012 | vemurafenib 0.132 | barasertib 0.055 | [12] 0.069 | [5] 0.085 | [6] 0 | [7] -0.061 | saracatinib -0.028 | sotrastaurin -0.039

EXO5 (UniProt Q9H790)
inactive: ibrutinib 0.111 | ralimetinib 0.018 | [1] -0.126 | [2] -0.025 | [3] 0.217 | [4] -0.067 | barasertib 0.111 | [5] -0.022 | sotrastaurin 0.128

EPN2 (UniProt I3L356)
inactive: ibrutinib 0.105 | [8] -0.021 | [13] 0.102 | [9] 0.097 | [10] 0.212 | barasertib -0.106 | volasertib -0.026 | [6] -0.277 | [7] 0.075

FNDC3A (UniProt Q9Y2H6)
Chain of UniProt Q9Y2H6 (Q9Y2H6 whole entry, looked up): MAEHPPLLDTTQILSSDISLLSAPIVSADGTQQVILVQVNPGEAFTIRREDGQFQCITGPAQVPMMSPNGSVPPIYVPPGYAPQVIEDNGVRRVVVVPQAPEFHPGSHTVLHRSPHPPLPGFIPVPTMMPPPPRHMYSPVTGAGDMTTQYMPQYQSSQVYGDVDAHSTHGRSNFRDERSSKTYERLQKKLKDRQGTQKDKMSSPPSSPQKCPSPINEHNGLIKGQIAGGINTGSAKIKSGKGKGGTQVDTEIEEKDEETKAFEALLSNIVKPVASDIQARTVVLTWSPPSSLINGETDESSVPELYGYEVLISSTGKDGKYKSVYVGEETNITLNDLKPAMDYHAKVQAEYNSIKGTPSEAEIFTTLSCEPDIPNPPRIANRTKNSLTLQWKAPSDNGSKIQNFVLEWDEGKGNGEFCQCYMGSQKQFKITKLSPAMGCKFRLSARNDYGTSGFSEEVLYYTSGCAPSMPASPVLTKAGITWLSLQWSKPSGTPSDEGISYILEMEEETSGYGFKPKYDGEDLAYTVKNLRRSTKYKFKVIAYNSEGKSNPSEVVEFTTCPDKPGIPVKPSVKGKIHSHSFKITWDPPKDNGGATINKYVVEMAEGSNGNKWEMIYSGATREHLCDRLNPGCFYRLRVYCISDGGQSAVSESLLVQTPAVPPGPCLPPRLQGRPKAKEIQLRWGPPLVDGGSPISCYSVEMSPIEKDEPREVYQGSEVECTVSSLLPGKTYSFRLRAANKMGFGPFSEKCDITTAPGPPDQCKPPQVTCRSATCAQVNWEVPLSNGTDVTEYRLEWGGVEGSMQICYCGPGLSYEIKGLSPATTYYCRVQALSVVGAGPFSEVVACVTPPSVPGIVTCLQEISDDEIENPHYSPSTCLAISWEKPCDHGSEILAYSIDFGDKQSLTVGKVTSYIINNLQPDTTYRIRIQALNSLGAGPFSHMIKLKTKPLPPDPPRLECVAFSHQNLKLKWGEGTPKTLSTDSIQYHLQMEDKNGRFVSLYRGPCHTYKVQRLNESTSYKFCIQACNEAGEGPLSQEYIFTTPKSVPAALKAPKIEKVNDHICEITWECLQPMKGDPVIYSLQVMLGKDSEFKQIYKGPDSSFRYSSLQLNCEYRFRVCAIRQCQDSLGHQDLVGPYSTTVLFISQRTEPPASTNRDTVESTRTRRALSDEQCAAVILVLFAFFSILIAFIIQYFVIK
inactive: ralimetinib 0.118 | [1] -0.207 | [2] -0.093 | [13] 0.31 | [3] 0.027 | [4] 0.113 | [5] 0.044 | [6] -0.451 | [7] 0.138 | sotrastaurin -0.113

ELAVL4 (UniProt P26378)
Chain of UniProt P26378 (P26378 whole entry, looked up): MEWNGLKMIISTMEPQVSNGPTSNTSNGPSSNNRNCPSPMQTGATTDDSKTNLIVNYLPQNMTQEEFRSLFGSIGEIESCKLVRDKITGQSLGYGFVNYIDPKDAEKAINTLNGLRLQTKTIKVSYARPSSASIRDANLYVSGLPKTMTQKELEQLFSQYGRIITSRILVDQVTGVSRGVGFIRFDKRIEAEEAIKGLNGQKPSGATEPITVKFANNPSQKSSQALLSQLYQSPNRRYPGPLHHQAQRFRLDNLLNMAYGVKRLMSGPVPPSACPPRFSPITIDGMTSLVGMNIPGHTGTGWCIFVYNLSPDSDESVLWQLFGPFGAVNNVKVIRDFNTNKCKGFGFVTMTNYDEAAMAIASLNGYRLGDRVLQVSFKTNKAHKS
inactive: [8] -0.04 | ralimetinib 0.065 | [1] 0.064 | [2] 0.026 | [13] -0.061 | [11] -0.01 | [3] -0.005 | [4] -0.026 | [9] 0.073 | vemurafenib -0.045 | [10] 0.035 | [12] -0.119 | volasertib -0.038 | [5] 0.054 | [6] -0.006 | [7] 0.029 | saracatinib -0.052 | sotrastaurin 0

FOXJ2 (UniProt Q9P0K8)
inactive: ibrutinib -0.045 | ralimetinib 0.02 | [1] -0.035 | [2] 0.091 | [13] 0.041 | [11] -0.129 | [4] 0.108 | barasertib -0.049 | [12] -0.149 | [5] 0.1 | [6] -0.062 | [7] -0.071 | saracatinib -0.101

GAA (UniProt P10253)
inactive: ibrutinib 0.013 | [8] -0.011 | ralimetinib 0.054 | [1] -0.133 | [2] 0.009 | [13] 0.142 | [3] 0.028 | [4] 0.036 | [9] -0.084 | vemurafenib 0.068 | [10] -0.101 | barasertib -0.063 | [12] -0.006 | volasertib 0.015 | [5] -0.021 | [6] 0.122 | [7] 0.027 | sotrastaurin -0.039

EIF3I (UniProt Q5TFK1)
inactive: [8] 0.266 | [13] -0.661 | [9] -0.059 | [10] 0.147 | volasertib -0.112 | [6] -0.048 | [7] 0.044

FMNL2 isoform 3 (UniProt Q96PY5)
Chain of UniProt Q96PY5 (Q96PY5 whole entry, looked up): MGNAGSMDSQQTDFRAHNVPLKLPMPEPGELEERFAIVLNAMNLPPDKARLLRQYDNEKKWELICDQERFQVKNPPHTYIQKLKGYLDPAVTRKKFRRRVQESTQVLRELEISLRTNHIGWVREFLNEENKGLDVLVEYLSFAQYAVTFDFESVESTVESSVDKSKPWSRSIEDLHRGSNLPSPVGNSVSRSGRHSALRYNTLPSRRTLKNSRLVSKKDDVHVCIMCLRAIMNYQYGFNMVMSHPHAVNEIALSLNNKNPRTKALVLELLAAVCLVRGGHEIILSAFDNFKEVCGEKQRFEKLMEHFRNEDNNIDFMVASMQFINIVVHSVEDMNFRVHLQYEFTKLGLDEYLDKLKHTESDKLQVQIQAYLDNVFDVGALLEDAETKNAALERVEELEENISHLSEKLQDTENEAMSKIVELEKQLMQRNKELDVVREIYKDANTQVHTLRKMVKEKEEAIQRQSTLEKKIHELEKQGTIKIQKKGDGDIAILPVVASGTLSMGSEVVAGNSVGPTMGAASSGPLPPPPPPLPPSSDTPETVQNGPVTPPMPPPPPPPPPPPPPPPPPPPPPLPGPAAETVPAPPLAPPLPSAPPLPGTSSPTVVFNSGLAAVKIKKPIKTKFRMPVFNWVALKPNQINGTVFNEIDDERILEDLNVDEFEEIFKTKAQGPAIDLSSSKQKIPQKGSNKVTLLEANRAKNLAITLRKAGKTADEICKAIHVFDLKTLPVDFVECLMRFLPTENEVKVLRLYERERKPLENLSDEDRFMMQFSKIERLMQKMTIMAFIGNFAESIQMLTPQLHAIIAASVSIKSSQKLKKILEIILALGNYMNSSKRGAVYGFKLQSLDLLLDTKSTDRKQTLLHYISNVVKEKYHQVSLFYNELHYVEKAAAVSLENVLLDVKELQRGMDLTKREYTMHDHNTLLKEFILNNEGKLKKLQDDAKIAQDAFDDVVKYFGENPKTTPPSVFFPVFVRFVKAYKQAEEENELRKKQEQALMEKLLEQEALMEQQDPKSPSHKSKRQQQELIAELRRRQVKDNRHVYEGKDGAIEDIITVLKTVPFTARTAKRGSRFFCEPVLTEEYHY
inactive: [8] -0.048 | ralimetinib -0.02 | [1] 0.185 | [2] 0.065 | [13] -0.056 | [11] 0.071 | [3] 0.116 | [4] 0.048 | [9] -0.003 | [10] 0.022 | volasertib -0.013 | [5] -0.103 | saracatinib 0.04 | sotrastaurin 0.08

FAM204A (UniProt Q9H8W3)
Chain of UniProt Q9H8W3 (Q9H8W3 whole entry, looked up): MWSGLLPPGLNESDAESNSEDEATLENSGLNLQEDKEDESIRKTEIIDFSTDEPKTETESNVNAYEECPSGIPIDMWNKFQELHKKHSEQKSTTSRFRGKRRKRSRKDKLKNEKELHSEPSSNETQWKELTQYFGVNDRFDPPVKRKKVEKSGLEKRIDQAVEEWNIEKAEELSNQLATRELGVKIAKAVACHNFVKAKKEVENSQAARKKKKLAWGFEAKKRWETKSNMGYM
inactive: ralimetinib -0.12 | [1] 0.061 | [2] -0.117 | [3] 0.174 | [4] -0.002 | vemurafenib -0.003 | [5] 0.059 | [6] 0.273 | sotrastaurin -0.083
active: [7] -0.614

EVI5L isoform 2 (UniProt Q96CN4)
inactive: [6] 0.057 | [7] -0.183

EID1 (UniProt Q9Y6B2)
inactive: ralimetinib -0.06 | [1] -0.042 | [2] -0.173 | [13] 0.05 | [11] -0.116 | [4] -0.008 | [12] 0.015 | [5] 0.001 | [6] -0.073 | [7] 0.002 | saracatinib -0.157

EIF2B5, A0A3B3ITK8
inactive: [8] 0.015 | [13] 0.037 | [9] -0.104 | [10] -0.071 | volasertib 0.081

FOXL2 (UniProt P58012)
inactive: ibrutinib -0.074 | [8] -0.065 | ralimetinib 0.264 | [1] -0.095 | [2] 0.161 | [11] -0.023 | [4] 0.02 | [9] -0.035 | [10] 0.026 | barasertib 0.051 | [12] 0.01 | volasertib 0.046 | [5] 0.174 | saracatinib -0.038

DST isoform 3 (UniProt Q03001)
inactive: ibrutinib 0.005 | [2] -0.01 | barasertib 0.041 | [12] 0.052 | [7] -0.213
active: [6] 1.48

ERG28 (UniProt Q9UKR5)
active: [7] -0.497
inactive: ibrutinib 0.064 | [8] -0.045 | [11] 0.059 | [9] -0.004 | [10] -0.012 | barasertib 0.065 | [12] 0.179 | volasertib 0.048 | [6] 0.541 | saracatinib 0.1

FAT1 (UniProt Q14517)
inactive: [8] -0.109 | ralimetinib -0.034 | [1] -0.016 | [2] -0.05 | [3] 0.188 | [4] 0.024 | [9] -0.105 | [10] 0.022 | [12] 0.32 | volasertib 0.025 | [5] -0.344 | [6] 0.001 | [7] -0.036 | sotrastaurin -0.333
